Compounds with a hit are over-represented: about 7.5% of the library has one in this group of screens.
SMN2 splice enh = SMN2 splice variant enhancement. HEK293 SMN2-luciferase splicing reporter, luminescence, 30-36 h. Potency, µM (titrated, usually from 46.1 µM), without a hit: top-dose activity change, positive = activation, most hits filed as activators. 210,000 tested, 2.8% active. AID 1458; note: % of control where 0% means no effect; nearly all actives have a fitted effect of over 55% in size
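HEK293 cells carry an SMN2 minigene-luciferase reporter in which exon 7 inclusion puts luciferase in frame. Cells were seeded at 2000 cells/well, attached for 10-12 hours, then exposed to compounds for 30-36 hours at 37C before ONE-Glo luminescence.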
NPC1 prom act = activators of NPC1 promoter; Huh7 NPC1 promoter luciferase reporter, 24 h; 320,000 tested, 2.4% active; Potency, µM (series often up to 9.22 µM), inactives show at the highest dose activation, actives largely listed as activators; note: % of control where 0% means no effect; nearly all actives have a fitted effect of over 60% in size
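Luminescence from an NPC1 promoter-driven luciferase reporter in stably transfected Huh7 cells was measured after 24 h compound treatment at 37 °C, followed by 10 min ambient incubation with luciferase detection reagent.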
Rab9 prom act = Rab9 promoter activation | Huh7 Rab9 promoter-luciferase reporter, luminescence, 24 h | 320,000 tested, 2.8% active | Potency, µM (series often up to 9.22 µM), without a hit: at the top dose activation, negative = inhibition, most hits filed as activators | AID 485297; note: % of control where 0% means no effect; nearly all actives have a fitted effect of over 60% in size
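Quantitative HTS format; Huh7 Rab9-luciferase reporter cells (1500/well) receive compound 2 h post-plating, incubate 24 h at 37 °C, then get luciferase reagent for 10 min before luminescence reading.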
ELG1 genotoxic = induces genotoxicity in HEK293T cells with luciferase-tagged ELG1; HEK293T ELG1-luciferase reporter, luminescence, 16 h; Potency, µM (highest dose often 46 µM), without a hit: at the highest dose activity change, positive = activation, actives largely listed as activators; 330,000 tested, 1.3% active; AID 504466; note: % of control where 0% means no effect; nearly all actives have a fitted effect of over 60% in size
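Genotoxicity was scored as increased ELG1-luciferase reporter signal, measured by ONE-Glo luminescence (30 min, room temperature). Compound or vehicle exposure of the HEK293T reporter cells lasted 16 hr at 37°C.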
FLuc modulator = counter-screen for miR-21 project: firefly luciferase inhibitors or activators. P08659. purified FLuc, Km substrates, luminescence inhibition. Potency, µM (highest dose often 57.5 µM), for the others: top-dose activity change, negative = inhibition, actives largely listed as inhibitors. 360,000 tested, 6.9% active. AID 588342;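 note: plate controls were vehicle for no effect and reference inhibitor for full effect; nearly all actives have a fitted effect of over 55% in size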
Target sequence (P08659 whole entry, looked up): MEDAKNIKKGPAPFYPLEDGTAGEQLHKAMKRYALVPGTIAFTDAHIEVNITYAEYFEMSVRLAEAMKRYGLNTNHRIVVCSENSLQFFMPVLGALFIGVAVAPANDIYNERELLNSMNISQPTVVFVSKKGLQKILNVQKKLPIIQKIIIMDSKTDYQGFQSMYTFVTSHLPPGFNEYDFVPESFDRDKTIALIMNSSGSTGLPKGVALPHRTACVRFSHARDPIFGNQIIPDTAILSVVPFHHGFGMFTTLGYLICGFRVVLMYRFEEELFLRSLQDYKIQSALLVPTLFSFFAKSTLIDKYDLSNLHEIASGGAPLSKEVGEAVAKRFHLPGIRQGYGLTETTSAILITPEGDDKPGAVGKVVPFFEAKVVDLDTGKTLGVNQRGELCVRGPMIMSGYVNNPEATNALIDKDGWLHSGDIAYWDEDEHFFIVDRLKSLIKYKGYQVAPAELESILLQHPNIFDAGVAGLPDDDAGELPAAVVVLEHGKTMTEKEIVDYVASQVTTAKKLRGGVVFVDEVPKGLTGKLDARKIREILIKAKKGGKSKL
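Purified P. pyralis luciferase, 10 nM final, with Km-level 10 uM D-luciferin and 10 uM ATP in 50 mM Tris acetate pH 7.5, 10 mM Mg acetate, 0.01% Tween-20, 0.05% BSA; 6-point qHTS titration about 60 µM downward; luminescence read.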
Active calls of the source: *; u = inconclusive; x = not tested or not shown; [ ] = another dose, or the depositor's remark. Calls come from the whole dose curve; as a rule, active = well fitted curve in the direction sought with a large enough effect; inconclusive = small, poorly fitted or top-dose-only effect, or another doubt; inactive = no such curve, though single readings can be large; an effect the other way counts as inactive or inconclusive. Potency is the fitted concentration of half-maximal effect.

SMILES	SMN2 splice enh	NPC1 prom act	Rab9 prom act	ELG1 genotoxic	FLuc modulator
c1csc(CNc2ccc3c(c2)OCCO3)c1	-11%	9%	14%	8.2µM*	27µM*
O=C(/C=C/c1ccc2c(c1)OCO2)N1CCCCC1	x	3.5µM*	1.6µM*	u	12µM*
Cc1nnc(SCC(=O)N(C)c2ccccc2)n1-n1cccc1	x	0%	1%	1%	0%
COc1cccc(C(=O)Nc2ccc3nc(SCC(=O)N4CCOCC4)sc3c2)c1	x	x	x	x	15µM*
O=C1C=C(c2ccc3ncccc3c2)C[C@@H](c2ccc(Cl)cc2)C1	x	-11%	-5%	-5%	-13%
COc1ccc(S(=O)(=O)N(C)C)cc1NC(=O)Cc1c[nH]c2ccccc12	16%	-1%	-2%	-2%	-11%
Cn1cccc1C(=O)OCc1cc(-c2ccco2)on1	x	3.5µM*	3.2µM*	u	24µM*
COc1ccc(-c2nn(-c3ccccc3)cc2C(=O)Nc2ccc(C(=O)O)cc2)cc1OC	x	18%	16%	16%	4.3µM*
Cc1cccc(C(=O)Nc2nnc(S(=O)(=O)N3CCOCC3)s2)c1	x	8%	11%	4%	-18%
CCOC(=O)C1CCN(C(=O)c2cc(COc3ccc(OC)c4ccccc34)on2)CC1	x	u	3.5µM*	u	15µM*
O=C(O)/C=C/c1ccccc1Oc1ccccc1	-7%	0%	-1%	-1%	5%
COc1ccc(/C=C/C(=O)OCC(=O)Nc2cc(S(=O)(=O)N(C)C)ccc2Cl)cc1	3%	-6%	-1%	3%	12µM*
Cc1ccc(NC(=O)Cn2c(-c3nonc3N)nc3ccccc32)cc1C	10µM*	x	x	x	-18%
O=C(Nc1ccc(C#Cc2ccccc2)cc1)C1CC1	3.5µM*	2.5µM*	1.4µM*	u	5.4µM*
CS(=O)(=O)c1ccc2nc(NC(=O)c3ccco3)sc2c1	7.9µM*	2.8µM*	1.6µM*	u	4.8µM*
CCc1c(C(=O)N/N=C/c2cccs2)nnn1-c1nonc1N	x	17%	15%	4%	12µM*
Cc1ccc(C(=O)C[n+]2ccccc2)cc1	x	0%	-4%	-1%	-1%
CN(CC(=O)Nc1ccccc1Br)C(=O)c1ccc(COc2ccccc2)cc1	x	3%	4%	-2%	u
CC(C)c1ccc(OCc2ccc(C(=O)NN3CCN(C)CC3)o2)cc1	14µM*	2.2µM*	2.5µM*	u	u
CNC(=S)N/N=C/c1cccc(OCc2ccccc2F)c1	1%	13%	18%	u	4.8µM*
COc1ccc(OCCn2cc(/C=N/NC(=O)c3ccncc3)c3ccccc32)cc1	-37%	6%	-3%	-5%	u
CC12CCC(C(=O)NNC(=O)c3ccccc3)(OC1=O)C2(C)C (configuration not stated)	x	-5%	1%	1%	0%
C/C=C/C=C\C(=O)Nc1cccc(C2=NOC3(C2)C[C@@H](C(N)=O)N(C(=O)c2cc([N+](=O)[O-])cc([N+](=O)[O-])c2)C3)c1 (some centres not stated)	x	-1%	-7%	5%	3µM*
CCOc1ccc2nc(NC(=O)C(NS(=O)(=O)c3cccc4nsnc34)C(C)C)sc2c1 (configuration not stated)	1%	-3%	0%	-13%	1%
COc1ccc(NC(=O)CNS(=O)(=O)c2ccc3nc(C)sc3c2)c(OC)c1	-13%	0%	-8%	3%	0%
SMILES	SMN2 splice enh	NPC1 prom act	Rab9 prom act	ELG1 genotoxic	FLuc modulator
C[C@@H]1C(c2cccc(Cl)c2)=NN(c2ccc(Br)cc2)[C@H]1C(=O)N1CCOC1=O	x	x	x	-1%	x
CC1CCCCN1C(=O)COC(=O)CNC(=O)c1sc2ccccc2c1Cl (configuration not stated)	x	0%	-4%	-2%	u
CCOC(=O)CSc1nc2cc(C)cc(C)c2cc1C#N	0%	u	u	11%	0%
O=C(NC(=S)NCc1ccco1)c1ccccc1	x	27%	0%	0%	-15%
O=C(c1cn(-c2ccc(Cl)c(Cl)c2)nn1)C1CC1	8%	u	u	7%	2%
Cc1ccc(C(NC(=O)CN2C(=O)NC3(CCCC3)C2=O)c2ccccc2)cc1 (configuration not stated)	x	-1%	-2%	-3%	0%
CC1=C(C(=O)c2ccccc2)C(c2ccc(N3CCOCC3)cc2)NC(=O)N1 (configuration not stated)	-10%	-3%	-2%	-1%	-5%
COc1ccc(-n2c(N)c(C(=O)NCc3ccco3)sc2=S)cc1	-2%	-1%	4.5µM*	u	-2%
CC(=O)c1c(C)[nH]c(C(=O)OCCOc2ccccc2)c1C	-56%	0.32µM*	0.32µM*	u	0.54µM*
Cc1cccc(C)c1NC(=O)c1cc2c(=O)c3ccccc3oc2nc1C(F)(F)F	-10%	-2%	-1%	-2%	5%
O=C(Nc1ccc(F)cc1)NC1CCCCCCC1	x	3.5µM*	u	u	9.5µM*
CC1CN=C(NC(=O)c2cccc([N+](=O)[O-])c2)S1 (configuration not stated)	x	0.5µM*	0.4µM*	u	2.4µM*
C/C(=N/NC(=O)c1cc(C)[nH]n1)c1ccco1	x	u	4µM*	u	21µM*
CCOc1ccccc1CNC(=O)CCCC(=O)n1nc(C)c2ccccc21	x	-3%	2%	-2%	1%
COc1ccc(-c2cc(C(F)(F)F)n3nc(C(=O)Nc4ccc(Cl)cc4C(F)(F)F)cc3n2)cc1OC	5%	x	x	x	-3%
O=C(NCc1ccccc1)c1cc(-c2ccncc2)nc2ccccc12	x	0%	5%	-8%	-18%
CC(C)(C)c1ccc(SCCc2ccccn2)cc1	x	2.2µM*	3.2µM*	u	3.8µM*
CC(C)c1ccc(Nc2ncccc2C(=O)O)cc1	16µM*	0.63µM*	0.4µM*	u	2.7µM*
CC(C)c1ccc(-c2nnn(CCC(=O)O)n2)cc1	-27%	-18%	-25%	-4%	9.5µM*
COc1ccccc1CNc1ccc(-c2nc(C)no2)cc1[N+](=O)[O-]	x	x	x	x	13µM*
COc1ccc(N/C(C)=C/C(=S)Nc2ccccc2)cc1	11%	2%	2%	12%	11µM*
CC1Cc2ccccc2N1S(=O)(=O)c1cccc2nsnc12 (configuration not stated)	0%	1%	0%	-4%	-2%
Oc1ccccc1-c1cc(-c2ccccc2)no1	3.2µM*	5.6µM*	u	u	0.85µM*
Cc1ccc(-n2ncc3c(N4CCCCCC4)ncnc32)cc1	x	x	x	x	0.12µM*
CCNCCNC(=O)c1c(O)c2c([nH]c1=O)CCCC2	-13%	2%	-5%	2%	1%
